Bioassay records as filed in PubChem BioAssay.
Compounds with a hit are over-represented: about 2.1% of the library has one in this group of screens.
ClpP mod: qHTS Assay for Activators of ClpP; Potency, µM (titrated, usually from 57.5 µM); ATP-dependent Clp protease proteolytic subunit (Bacillus subtilis (strain 168)), P80244; 1.9% of 340,000 active; purified B. subtilis ClpP, FRET peptide cleavage, 20 min; active means well fitted falling curve with a large enough effect; inconclusive means small, poorly fitted or top-dose-only effect; inactive means no such curve, though single readings can be large or run the other way; further: the source files actives as falling curves though it sought activators and does not explain the sign; nearly all actives have a fitted effect of over 65% in size
Target sequence (P80244 whole entry, looked up): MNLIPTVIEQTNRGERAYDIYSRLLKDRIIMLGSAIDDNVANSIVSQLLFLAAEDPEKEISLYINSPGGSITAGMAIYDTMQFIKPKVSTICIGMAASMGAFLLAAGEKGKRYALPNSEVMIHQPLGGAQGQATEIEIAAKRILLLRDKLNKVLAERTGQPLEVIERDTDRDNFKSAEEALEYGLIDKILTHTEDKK
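ClpP 10 microg/mL final, pH 8 Tris/KCl buffer with BSA, glycerol, Tween-20; compound pinned in; FRET-FV substrate; RT 20 min; Ex320/Em430; ΔFRET vs ADEP 5.8 microM, DMSO, no enzyme.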
uPA surface inh: inhibitors of cell surface uPA generation | cell surface uPA generation assay, qHTS | Potency, µM (doses to about 38.3 µM), actives largely listed as inhibitors | 0.31% of 330,000 active; active means well fitted inhibition curve with a large enough effect; inconclusive means small, poorly fitted or top-dose-only effect; inactive means no such curve, though single readings can be large or run the other way; tested in mouse RAW 264.7 cells; further: nearly all actives have a fitted effect of over 55% in size
Giardia killer: kills Giardia lamblia | Giardia lamblia trophozoite viability | activity change, % at 7.66 µM, hits read low | 0.15% of 340,000 active; in the data active means activity change below about -80%; inconclusive means between about -30% and that limit;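 further: parasites exposed to compound for two days anaerobically before the ATP read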
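Trophozoite viability was measured as ATP-dependent luminescence, read 15-30 min after reagent addition. Before that, parasites at 100 cells/well were exposed to compounds for 48 h, anaerobically, at 37 deg C.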
p53 reactivator: re-activators of mutant p53; H1299 p53-A138V BP100-luciferase reporter, luminescence, 24 h; Potency, µM (doses to about 92.2 µM), hits mostly activators; 0.063% of 320,000 active; further: nearly all actives have a fitted effect of over 45% in size
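H1299 (p53-null), stable ts p53-A138V + BP100-Luc; 1000 cells/well, Opti-MEM/10% FBS; cpd 4 pt, 1:5; 24 h, 37 deg C, 5% CO2; detection reagent 10 min RT; luminescence.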
Mito fusion act: blocks mitochondrial division or promotes mitochondrial fusion | S. cerevisiae fusion-defective mutant growth rescue, CellTiterGlo 48 h | Potency, µM (series often up to 46.1 µM), most hits filed as activators | 0.23% of 320,000 active; further: nearly all actives have a fitted effect of over 45% in size
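S. cerevisiae fusion-defective temperature-sensitive mutants (e.g. fzo1-1, mgm1-5) grown 48 h at 37C in YPEG (ethanol/glycerol non-fermentable) medium with 23 nl compound per well; growth rescue read as CellTiterGlo luminescence.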
B2AR arrestin: beta2AR (human) beta-arrestin recruitment activity. P07550. beta-arrestin recruitment to beta2AR, cell-based reporter. Potency, µM (titrated, usually from 46.1 µM), hits mostly activators. 0.02% of 330,000 active; further: nearly all actives have a fitted effect of over 65% in size
Target sequence (P07550 whole entry, looked up): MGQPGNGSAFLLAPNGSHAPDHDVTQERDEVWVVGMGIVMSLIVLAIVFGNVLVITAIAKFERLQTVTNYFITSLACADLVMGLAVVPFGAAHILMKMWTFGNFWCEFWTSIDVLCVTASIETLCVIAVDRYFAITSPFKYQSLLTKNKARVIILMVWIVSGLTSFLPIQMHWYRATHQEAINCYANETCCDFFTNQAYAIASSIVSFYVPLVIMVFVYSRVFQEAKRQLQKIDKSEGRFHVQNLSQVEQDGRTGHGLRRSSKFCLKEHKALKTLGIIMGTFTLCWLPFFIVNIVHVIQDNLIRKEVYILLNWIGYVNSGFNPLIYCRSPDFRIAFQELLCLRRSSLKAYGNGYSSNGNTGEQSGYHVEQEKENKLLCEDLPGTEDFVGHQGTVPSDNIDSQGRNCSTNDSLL
Numbers stand for hits; i = inactive; ? = inconclusive; nt = no result given; [ ] = another dose, or the depositor's remark. Unless noted, the call rests on the fitted dose curve; in most records, active means well fitted curve in the direction sought with a large enough effect; inconclusive means small, poorly fitted or top-dose-only effect, or another doubt; inactive means no such curve, though single readings can be large; an effect the other way counts as inactive or inconclusive.

SMILES	ClpP mod	uPA surface inh	Giardia killer	p53 reactivator	Mito fusion act	B2AR arrestin
Cc1c(C(=O)OC(C)C(C)C[N+](C)(C)C)oc2ccccc12 (configuration not stated)	28µM	i	i	i	i	i
CC(C)Oc1cccc(-c2cc(C(=O)NC(=S)N(C)c3ccccc3C(=O)O)c3ccccc3n2)c1	6.31µM	i	i	i	i	i
Cc1ccc(-n2cnc3cc(NCc4cccs4)ccc32)cc1	22µM	i	i	?	i	i
CCCS(=O)(=O)c1c(S(=O)(=O)CCC)c2c(C)cccn2c1C(N)=O	i	i	i	i	i	i
COc1ccc2c(c1)C=C/C2=C/c1ccc(N(C)C)cc1	i	nt	nt	nt	nt	nt
C[n+]1ccnc2ccccc21	i	nt	nt	nt	nt	nt
Cc1cc(C)n(-c2ccc(C(=O)OCn3nnc4ccccc4c3=O)cc2)n1	i	i	i	i	i	i
COc1cccc(CN(C)C(=O)c2cc(-c3cccs3)nc3ccccc23)c1	32µM	i	i	i	i	i
O=C(Nc1cccc(Br)c1)c1ccccc1-c1ccccc1	i	i	i	i	15.8µM	i
CCOC(=O)c1sc2nc(CC(=O)OC)nc(NCCN(CC)CC)c2c1C	i	i	i	i	i	i
N#Cc1c(N)n(CCc2ccc(F)cc2)c2nc3ccccc3nc12	32µM	i	i	i	i	i
CCOC(=O)CN(c1ccccn1)S(=O)(=O)c1ccccc1	32µM	i	i	i	i	i
Cc1ccc(CCNC(=O)c2sc3nc4n(c(=O)c3c2C)CCCC4)cc1	i	nt	nt	nt	nt	nt
O=C(NCCCN1CCOCC1)c1cc2c(=O)[nH]c3ccccc3c2s1	i	i	i	i	i	i
CCCOc1ccc(CNC(=O)C2CCN(c3nc4ccccc4nc3C(F)(F)F)CC2)cc1	i	nt	nt	nt	nt	nt
N#CC(C(=O)NC1CCCCC1)=C1CCCCCC1	16µM	?	i	i	i	i
O=C(c1cccc(S(=O)(=O)N2CCCC2)c1)N1CCCC(C(F)(F)F)C1 (configuration not stated)	28.2µM	i	i	i	i	i
O=C(O)CCn1c2c(c3ccccc31)CCCC2	25.1µM	i	i	i	i	i
O=C(CSc1nc2c([nH]c3ccccc32)c(=O)n1-c1ccccc1)N1CCc2ccccc21	28.2µM	nt	nt	nt	nt	nt
O=C(Nc1ccccc1C(=O)O)/C(=C/c1ccc(Cl)cc1Cl)NC(=O)c1ccco1	35.5µM	i	i	i	i	i
CCCC[C@]12Cc3ccccc3C(O1)c1c(c3ccccc3oc1=O)O2	nt	nt	nt	nt	i[9.22 µM]	i[9.22 µM]
O=C(Nc1cccn(Cc2ccccc2)c1=O)NC1CCCCC1	20µM	i	i	i	i	i
CN1CC=C2C(C#N)=C(N)C(C#N)(C#N)C(CCc3ccccc3)C2C1 (configuration not stated)	28µM	i	i	i	i	i
O=C(Nc1cccnc1)c1ccc([N+](=O)[O-])s1	i	4.5µM	-87	?	i	i
CNC(=O)c1[nH]nc2c1CCc1ccccc1-2	i	i	i	i	10µM	i
SMILES	ClpP mod	uPA surface inh	Giardia killer	p53 reactivator	Mito fusion act	B2AR arrestin
Cc1ccc(C)c(NS(=O)(=O)c2ccc(OCC(=O)N3CCCC3)cc2)c1	i	nt	i	i	i	i
N#CC(=C(\N)Sc1ccccc1N)/C(C#N)=C(/N)Sc1ccccc1N	nt	nt	nt	nt	18µM	nt
Cc1cccc(C)c1NC(=O)C(c1ccncc1)N1CCN(CCN(C)C)CC1 (configuration not stated)	i	nt	nt	nt	nt	nt
CCN(C(=O)COC(=O)c1c2c(nc3ccccc13)/C(=C/c1ccccc1)CC(C)C2)C1CCS(=O)(=O)C1 (configuration not stated)	?	i	i	i	20µM	i
O=C(NCC(c1cccnc1)N1CCc2ccccc2C1)C(=O)Nc1ccc(F)cc1F (configuration not stated)	i	nt	nt	nt	nt	nt
O=C(Oc1cc(-c2ccccc2)no1)c1ccc(Cl)cc1	39.8µM	i	i	i	i	i
COc1ccc(Br)cc1S(=O)(=O)Nc1cc(-c2cn3ccccc3n2)ccc1C	18µM	nt	nt	nt	nt	nt
Cc1cccc(C)c1NC(=O)c1cc(S(=O)(=O)N2CCc3ccccc3C2)ccc1F	i	nt	nt	nt	nt	nt
CCOc1ccc(CNC(=O)c2ccc3c(c2)c(C)c(C)n3Cc2ccc(Cl)cc2)cc1	16µM	nt	nt	nt	nt	nt
CCC1CCCCN1S(=O)(=O)c1ccc(NC(=O)c2cccs2)cc1 (configuration not stated)	i	i	i	i	16µM	i
Cc1noc(C)c1CSCC(=O)Nc1cc(C(F)(F)F)ccc1N1CCCCC1	i	i	i	i	i	i
COc1ccc(C)cc1NC(=O)c1oc2ccc(S(=O)(=O)N(C)C3CCCCC3)cc2c1C	i	nt	nt	nt	nt	nt
O=C(Cc1ccccc1)N1CCN(c2ncccn2)CC1	i	i	i	i	i	i
O=C(NCc1ccccc1Cl)c1ccc(CSc2nc3ccncc3[nH]2)cc1	nt	i	i	i	i	i
CCOc1ccc2ncc3c(-c4cccc(OC)c4)nn(-c4ccccc4)c3c2c1	10µM	nt	nt	nt	nt	nt
CCOc1ccccc1CNC(=O)CCn1cccn1	i	nt	nt	nt	nt	nt
CCn1cc(C(=O)O)c(=O)c2cc(OC)ccc21	31.6µM	i	i	i	i	i
COc1ccc(C2C(C#N)C(C#N)N3CCCN23)cc1 (configuration not stated)	31.6µM	i	i	i	i	i
O=C(C[N+]12CN3CN(CN(C3)C1)C2)c1ccc(I)cc1	i	nt	nt	nt	nt	nt
COc1cc(CNC(=O)c2sc3ncccc3c2-n2cccc2)cc(OC)c1OC	i	nt	nt	nt	nt	nt
CC(C)CNC(=O)c1c(N)n(/N=C/c2cccnc2)c2nc3ccccc3nc12	nt	nt	nt	i	i	i
O=C(/C=C/Nc1ccc(F)cc1Br)c1ccccc1	i	i	-89	i	i	i
Cc1nn(-c2ccccc2)c2sc(C(=O)NCCN3CCOCC3)cc12	28.2µM	i	i	i	i	i
Cc1ccc(C)c(N2CCN(S(=O)(=O)c3ccc(F)c(C(=O)Nc4ccc(Cl)cc4Cl)c3)CC2)c1	i	nt	nt	nt	nt	nt
O=C(Nc1ccccc1C(=O)NC1CC1)c1ccc([N+](=O)[O-])o1	i	i	?	i	?	i
COCCNC(=O)CCCn1c(SCC(=O)Nc2ccc(F)cc2)nc2c(sc3ccccc32)c1=O	i	nt	nt	nt	nt	nt
COC(=O)c1ccc(COc2ccc(C3C4=C(CCCC4=O)Nc4onc(C)c43)cc2)cc1 (configuration not stated)	28µM	i	i	i	i	i
COc1ccc(C(=O)c2c(-c3ccc(OC)cc3)oc3ccc(-c4ccc(OC)nc4)cc23)cc1	16µM	i	i	nt	nt	nt
Cc1cccc(NC(=O)C2CCC(CNS(=O)(=O)c3csc(C(N)=O)c3)CC2)c1C (configuration not stated)	i	nt	nt	nt	nt	nt
O=C(Nc1nnc(-c2ccco2)s1)C1CC1	32µM	i	i	?	i	i
